Compound activity: PubChem, National Center for Advancing Translational Sciences (NCATS)
RORgamma inh – ROR gamma (mouse) transcription inhibition | Drosophila S2 Gal4-RORgamma UAS-luciferase reporter, 20 h | hit rate 5.4% among 310,000 | P51450 | Potency, µM (top dose mostly 53.6 µM), for inactives: top-dose activity change, negative = inhibition, usual class: inhibitors; also: potency is read from the fitted curve at half-maximal effect; nearly all actives have a fitted effect of over 60% in size
Target sequence (P51450 whole entry, looked up, the tested form may be a part): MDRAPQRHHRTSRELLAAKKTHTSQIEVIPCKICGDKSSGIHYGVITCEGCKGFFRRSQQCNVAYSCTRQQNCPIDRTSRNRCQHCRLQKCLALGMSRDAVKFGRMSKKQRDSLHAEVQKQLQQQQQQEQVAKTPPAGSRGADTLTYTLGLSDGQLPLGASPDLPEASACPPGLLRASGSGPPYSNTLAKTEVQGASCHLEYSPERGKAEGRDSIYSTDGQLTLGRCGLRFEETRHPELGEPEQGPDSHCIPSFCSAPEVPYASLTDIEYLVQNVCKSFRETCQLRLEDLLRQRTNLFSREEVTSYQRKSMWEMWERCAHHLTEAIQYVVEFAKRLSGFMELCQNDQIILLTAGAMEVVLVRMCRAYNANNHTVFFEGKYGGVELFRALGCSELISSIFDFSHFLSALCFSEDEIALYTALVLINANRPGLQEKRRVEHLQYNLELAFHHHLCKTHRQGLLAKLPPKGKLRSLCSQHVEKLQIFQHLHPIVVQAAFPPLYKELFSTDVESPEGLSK
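Luciferase reporter read in Schneider cells carrying Gal4-RORγ (mouse) and UAS-Photinus luciferase; cells given compound 1 h before 700 uM copper sulfate induction, then incubated 20 h at ambient temperature.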
IL1B secr inh – blocks inflammasome-driven IL-1 beta release | activity change, % at 57.5 µM | hit rate 4.7% among 360,000 | AID 743279 | THP-1 LPS/ATP IL-1B secretion, AlphaLISA, 16 h; stronger effect = lower value; in the data active = activity change below about -50%; inconclusive = mostly about -30% to -49%
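THP-1 cells pretreated 1 hr with compounds (up to 57.5 uM final), then stimulated with LPS (250 ng/mL final) plus ATP (1.25 mM final); secreted IL-1B measured by AlphaLISA after 16 hr, decreased signal indicating inhibition.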
DT40 TDP1 CPT – growth inhibition of DT40 Tdp1-/-;hTDP1 cells with camptothecin (screen for TDP1 inhibitors); chicken DT40 Tdp1-/-;hTDP1 cells + 20 nM CPT, ATP luminescence, 48 h; Potency, µM (doses to about 46.2 µM), for inactives: at the top dose activity change, negative = growth inhibition, hits mostly inhibitors; hit rate 12% among 420,000; AID 686979; also: potency is read from the fitted curve at half-maximal effect; nearly all actives have a fitted effect of over 55% in size
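Chicken DT40 Tdp1-/- cells complemented with human TDP1, 400 cells/well, exposed to compounds plus 20 nM camptothecin for at least 48 h at 37 C; viability read as ATP content by CellTiter-Glo luminescence.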
DT40 TDP1 no CPT – qHTS for Inhibitors of human tyrosyl-DNA phosphodiesterase 1 (TDP1): qHTS in cells in absence of CPT. DT40 Tdp1-/- hTDP1 cells, no CPT, ATP luminescence, 48 h. AID 686978, 2013. hit rate 15% among 420,000. Potency, µM (highest dose often 46.2 µM), for the others: at the top dose activity change, negative = growth inhibition, hits mostly inhibitors; also: potency is read from the fitted curve at half-maximal effect; nearly all actives have a fitted effect of over 55% in size
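Camptothecin absent (DMSO only). Human TDP1-complemented DT40 knockout cells, 400 cells/well, 37 °C for minimum 48 hr; ATP measured via CellTiter-Glo, 30 min dark incubation, luminescence.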
VP16 counter – counter-screen for ROR gamma inhibitors: Gal4-VP16 reporter. Drosophila S2 Gal4-VP16 UAS-luciferase, luminescence, 20 h. Potency, µM (top dose mostly 53.6 µM), for the others: at the highest dose activity, negative = inhibition, actives largely listed as inhibitors. hit rate 3.5% among 310,000. AID 2546;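 also: Gal4-VP16 expression switched on by copper sulfate through the metallothionein promoter; potency is read from the fitted curve at half-maximal effect; nearly all actives have a fitted effect of over 50% in size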
ELG1 repair inh – ELG1-dependent DNA repair inhibition | AID 504467 | HEK293T ELG1-luciferase reporter, luminescence, 16 h; DNA damage induced by 5-fluorouridine | Potency, µM (titrated, usually from 46.1 µM), for the others: top-dose activity change, negative = inhibition, usual class: inhibitors | hit rate 2.3% among 330,000; also: potency is read from the fitted curve at half-maximal effect; nearly all actives have a fitted effect of over 55% in size
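Step one: seed 2,000 cells per well. Step two: pin-transfer compound or DMSO alongside 5-fluorouridine. Step three: incubate 16 hr, 37 °C, 5% CO2. Step four: add ONE-Glo, wait 30 min, read luminescence.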
Active calls of the source: *; ? = inconclusive; nt = no result shown; [ ] = dose if it differs, or a comment. Most compounds without a hit are left out; they make up all but 21% or so of the library. Unless noted, calls follow the shape of the dose curve; as a rule, active = well fitted curve in the direction sought with a large enough effect; inconclusive = small, poorly fitted or top-dose-only effect, or another doubt; inactive = no such curve, though single readings can be large; an effect the other way counts as inactive or inconclusive. % is scaled to controls: 0 for no effect and ±100 for the full control effect.

SMILES	RORgamma inh	IL1B secr inh	DT40 TDP1 CPT	DT40 TDP1 no CPT	VP16 counter	ELG1 repair inh
COc1ccc(-c2nn(-c3ccccc3)cc2/C=N/NC(=S)NC(C)C)cc1OC	1.4µM*	?	23µM*	18µM*	2.2µM*	12µM*
CCc1nc2ccc(C(=O)Nc3cccc(OCC(=O)N(C)C)c3)cn2c1N(C=O)Cc1ccc(OC)cc1	nt	-7	?	?	nt	nt
O=C(CSC1=NS(=O)(=O)c2ccccc21)Nc1ccccc1	?	-16	1.8µM*	2.6µM*	20µM*	3%
Cn1nnnc1SCCNCc1ccccc1OCc1ccccc1Cl	?	-50*	?	13µM*	?	?
Cc1cc([N+](=O)[O-])c2ccccc2c1NS(=O)(=O)c1ccccc1	nt	8	6%	-22%	nt	nt
COc1cc(Cl)c(S(=O)(=O)NCCCn2ccnc2)cc1Cl	-9%[1.91 µM]	-1	8%	-20%	5%	3%
CN=c1scc(C)n1/N=C/c1cc(Br)c(O)c(OC)c1	12%	11	?	16µM*	-5%	?
O=C(O)C(Cc1cc(I)c(O)c(I)c1)c1ccccc1 (stereo not given)	-2%	nt	0%	?	-11%	nt
CN(CCOc1ccc(Cl)cc1)C(=O)c1cc(S(=O)(=O)N2CCOCC2)ccc1N1CCCC1	nt	-22	16µM*	21µM*	nt	?
O=C(CCS(=O)(=O)c1nc(-c2ccc3c(c2)OCO3)cc(C(F)(F)F)n1)Nc1ccccc1C(F)(F)F	nt	nt	?	23µM*	nt	nt
O=C(COc1ccc(-c2ccccc2)cc1)N/N=C/c1cccnc1	-17%	8	?	?	-6%	15%
C=CCN=Cc1c(C)[nH]n(-c2ccccc2)c1=O	26%	-10	-2%	5%	-7%	?
CCN(CC)C1CCN(C(=O)c2cnn(-c3nccc(-c4ccccc4OC)n3)c2-c2ccco2)C1 (stereo not given)	nt	nt	-2%[9.04 µM]	-25%	nt	nt
CC(=O)Nc1ccccc1NC(=O)c1ccc(C)c(C)c1	3%	-2	-7%	12%	-16%	9%
O=C(CN1C(=O)NC2(CCCC2)C1=O)Nc1cc(S(=O)(=O)N2CCCCC2)ccc1Cl	nt	-5	?	?	nt	5%
COC(=O)[C@@]12C[C@@H](CC(=O)NCc3ccccc3)C(=O)N(CCc3ccc(OC)c(OC)c3)C1=CCC(C)(C)C2	nt	-28	13µM*	13µM*	nt	nt
CC1CCN(S(=O)(=O)c2ccc3c(ccc(=O)n3CC(=O)Nc3cccc(F)c3)c2)CC1	nt	nt	15µM*	13µM*	nt	nt
Cn1c(-c2ccccc2)cnc1N	13µM*	?	-27%	-18%	-11%	29%
CCCOc1ccc(Cc2c(Cl)nc(SC)nc2N(C)C)cc1	?	-26	?	15µM*	5µM*	-22%
O=C1[C@H]2[C@@H](c3ccccc3)N[C@]3(CCCN(Cc4ccc(C(F)(F)F)cc4)C3=O)[C@H]2C(=O)N1Cc1ccccc1	nt	-28	18µM*	?	nt	nt
CC(C)(C)N1C(=O)[C@H]2[C@H]3[C@H](O)[C@H](O)C/C(=N/OCc4ccccc4)[C@@H]3CC[C@@H]2C1=O	6%[10 µM]	nt	nt	nt	-2%[10 µM]	nt
CCCN1CN(Cc2ccccc2)CNC1=S	6.3µM*	-1	-3%	-2%	7.1µM*	25%
O=C1c2ccccc2NC(c2cccc(F)c2)N1Cc1ccccc1 (stereo not given)	-13%	?	-22%	-16%	1%	-25%
C=CCn1cnc2c(c1=O)c1nc3ccccc3nc1n2/N=C/c1cc(OC)c(OC)c(OC)c1	0%[10 µM]	-5	4.1µM*	3.3µM*	-23%	5.8µM*
C#CCOCCOCCOCCNc1nc(N2CCOCC2)nc(N2CCN(C(=O)[C@H](CCC(=O)O)n3cc(C(N)[C@H](C)CC)nn3)CC2)n1 (stereo not given in full)	-22%	17	4%	1%	-6%	0%
SMILES	RORgamma inh	IL1B secr inh	DT40 TDP1 CPT	DT40 TDP1 no CPT	VP16 counter	ELG1 repair inh
CCCCNC(=O)C1c2ccccc2OCC(=O)N1CC(F)(F)F (stereo not given)	nt	7	-10%	-18%	nt	nt
Cc1ccc(Cn2cc(CN(C)C3CN(Cc4cn(Cc5ccc(C)cc5)nn4)S(=O)(=O)C3)nn2)cc1 (stereo not given)	nt	-20	?	?	nt	nt
O=c1c2c3nc4ccccc4nc3n(/N=C/c3ccccn3)c2ncn1-c1ccccc1	2%	?	2.6µM*	?	-7%	-2%
CNC(=S)N/N=C/c1c(C)nn(-c2ccccc2)c1Cl	?	-11	-26%	-29%	0.89µM*	?
COc1cc(C(=S)N2CCOCC2)cc(Br)c1OS(=O)(=O)c1ccccc1	15%	14	?	?	-21%	16µM*
COc1ccc2[nH]cc(CCNC(=S)NC3CCCC3)c2c1	10µM*	18	1%	-3%	?	-12%
CCN(CC)CCNC(=O)c1nn(-c2ccc(OC)c(Cl)c2)c(=O)c2c1c1ccccc1n2C	nt	nt	-3%	3%	nt	nt
Cc1ccc(-c2nc3ccc(C)cn3c2CC2CCCCC2)cc1	nt	18	?	16µM*	nt	nt
COc1cccc(-c2nn(-c3ccccc3)cc2CN(C)Cc2c(C)nc3ccccn23)c1	7.1µM*	16	?	?	?	?
Cc1c(CN(C)C)c2c(n1Cc1ccccc1)C(=O)c1ccccc1-2	-31%	-63*	?	?	5%	-24%
Cn1c(-n2cccc2)c(-c2c(-c3ccccc3)[nH]c3c2c(=O)n(C)c(=O)n3C)c(=O)n(C)c1=O	nt	nt	-5%	-11%	nt	nt
